According to ChEMBL document CHEMBL2218924, “A broad activity screen in support of a chemogenomic map for kinase signalling research and drug discovery” (Biochem J, 2013):

Experiments:
[1] = molecular target: T1, Inhibitor of nuclear factor kappa-B kinase subunit beta (Homo sapiens) (UniProt O14920); conditions: at 10 µM
T1 sequence (whole entry): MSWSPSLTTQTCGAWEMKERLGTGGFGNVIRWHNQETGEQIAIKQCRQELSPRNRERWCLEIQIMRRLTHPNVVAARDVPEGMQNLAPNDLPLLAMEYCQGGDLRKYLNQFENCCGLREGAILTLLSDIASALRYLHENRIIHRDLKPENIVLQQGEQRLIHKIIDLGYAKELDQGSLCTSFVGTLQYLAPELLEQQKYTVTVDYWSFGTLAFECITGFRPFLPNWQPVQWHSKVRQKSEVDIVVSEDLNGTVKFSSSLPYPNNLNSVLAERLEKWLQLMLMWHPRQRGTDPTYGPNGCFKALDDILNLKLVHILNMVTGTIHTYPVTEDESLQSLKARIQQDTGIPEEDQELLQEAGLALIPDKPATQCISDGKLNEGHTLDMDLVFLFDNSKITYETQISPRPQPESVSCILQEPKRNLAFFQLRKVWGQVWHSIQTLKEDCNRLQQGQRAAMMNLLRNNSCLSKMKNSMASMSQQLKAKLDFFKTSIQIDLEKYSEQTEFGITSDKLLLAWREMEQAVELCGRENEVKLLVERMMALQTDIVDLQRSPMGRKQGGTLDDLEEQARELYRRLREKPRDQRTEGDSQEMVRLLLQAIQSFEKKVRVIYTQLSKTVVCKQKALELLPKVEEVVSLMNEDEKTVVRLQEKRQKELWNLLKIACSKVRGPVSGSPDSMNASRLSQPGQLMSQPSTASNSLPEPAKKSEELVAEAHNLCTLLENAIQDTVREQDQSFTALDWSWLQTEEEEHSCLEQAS

[2] = molecular target: T2, Inhibitor of nuclear factor kappa-B kinase subunit alpha (Homo sapiens) (UniProt O15111); conditions: at 1 µM
T2 sequence (whole entry): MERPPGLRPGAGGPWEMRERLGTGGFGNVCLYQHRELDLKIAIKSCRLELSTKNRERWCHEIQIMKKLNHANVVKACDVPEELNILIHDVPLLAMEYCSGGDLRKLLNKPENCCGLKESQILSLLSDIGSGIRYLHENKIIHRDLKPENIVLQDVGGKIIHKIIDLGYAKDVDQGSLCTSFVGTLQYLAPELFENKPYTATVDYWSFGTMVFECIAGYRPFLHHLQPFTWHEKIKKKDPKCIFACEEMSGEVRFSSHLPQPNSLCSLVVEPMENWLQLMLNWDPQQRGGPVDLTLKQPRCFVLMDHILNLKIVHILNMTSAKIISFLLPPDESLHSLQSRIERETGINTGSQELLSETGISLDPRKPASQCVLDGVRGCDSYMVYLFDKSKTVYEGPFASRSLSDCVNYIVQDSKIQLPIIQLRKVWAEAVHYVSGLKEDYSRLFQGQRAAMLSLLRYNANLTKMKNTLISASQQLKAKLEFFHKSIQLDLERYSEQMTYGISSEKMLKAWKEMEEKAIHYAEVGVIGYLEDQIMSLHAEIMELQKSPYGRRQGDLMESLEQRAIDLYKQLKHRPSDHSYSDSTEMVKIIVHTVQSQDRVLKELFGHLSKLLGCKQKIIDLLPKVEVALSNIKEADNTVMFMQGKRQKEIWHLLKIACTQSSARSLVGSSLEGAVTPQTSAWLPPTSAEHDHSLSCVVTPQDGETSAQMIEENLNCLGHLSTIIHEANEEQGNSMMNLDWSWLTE

[3] = molecular target: T2, Inhibitor of nuclear factor kappa-B kinase subunit alpha (Homo sapiens); conditions: at 10 µM
[4] = molecular target: Insulin receptor (Homo sapiens) (UniProt P06213); conditions: at 1 µM
[5] = molecular target: Insulin receptor (Homo sapiens) (UniProt P06213); conditions: at 10 µM
[6] = molecular target: Interleukin-1 receptor-associated kinase 1 (Homo sapiens) (UniProt P51617); conditions: at 1 µM
[7] = molecular target: Interleukin-1 receptor-associated kinase 1 (Homo sapiens) (UniProt P51617); conditions: at 10 µM
[8] = molecular target: T1, Inhibitor of nuclear factor kappa-B kinase subunit beta (Homo sapiens); conditions: at 1 µM
[9] = molecular target: Insulin receptor (Homo sapiens) (UniProt P06213); conditions: at 1 µM; remark: listed apart in the source
[10] = molecular target: Insulin receptor (Homo sapiens) (UniProt P06213); conditions: at 10 µM; remark: listed apart in the source

Sequence of Interleukin-1 receptor-associated kinase 1 (Homo sapiens) (P51617 whole entry, looked up): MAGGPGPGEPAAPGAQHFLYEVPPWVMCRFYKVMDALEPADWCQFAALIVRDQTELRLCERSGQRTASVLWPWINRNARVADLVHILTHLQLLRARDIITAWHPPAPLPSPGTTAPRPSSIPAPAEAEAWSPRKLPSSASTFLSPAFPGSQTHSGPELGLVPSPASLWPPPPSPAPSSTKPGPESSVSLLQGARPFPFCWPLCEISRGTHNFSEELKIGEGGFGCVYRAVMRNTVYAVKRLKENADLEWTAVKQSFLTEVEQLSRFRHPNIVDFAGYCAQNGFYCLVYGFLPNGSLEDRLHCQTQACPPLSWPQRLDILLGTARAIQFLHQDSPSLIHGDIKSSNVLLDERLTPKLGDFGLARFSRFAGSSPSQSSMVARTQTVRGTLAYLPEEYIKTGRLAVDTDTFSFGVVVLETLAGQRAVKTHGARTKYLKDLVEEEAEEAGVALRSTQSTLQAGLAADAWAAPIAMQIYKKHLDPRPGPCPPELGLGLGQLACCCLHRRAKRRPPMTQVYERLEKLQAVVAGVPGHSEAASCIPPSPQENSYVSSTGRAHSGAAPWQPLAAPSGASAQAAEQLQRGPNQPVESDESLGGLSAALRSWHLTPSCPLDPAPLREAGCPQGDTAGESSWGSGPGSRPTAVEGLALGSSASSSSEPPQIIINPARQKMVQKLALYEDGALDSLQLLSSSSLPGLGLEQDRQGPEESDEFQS
Sequence of Insulin receptor (Homo sapiens) (P06213 28-758 limits assumed): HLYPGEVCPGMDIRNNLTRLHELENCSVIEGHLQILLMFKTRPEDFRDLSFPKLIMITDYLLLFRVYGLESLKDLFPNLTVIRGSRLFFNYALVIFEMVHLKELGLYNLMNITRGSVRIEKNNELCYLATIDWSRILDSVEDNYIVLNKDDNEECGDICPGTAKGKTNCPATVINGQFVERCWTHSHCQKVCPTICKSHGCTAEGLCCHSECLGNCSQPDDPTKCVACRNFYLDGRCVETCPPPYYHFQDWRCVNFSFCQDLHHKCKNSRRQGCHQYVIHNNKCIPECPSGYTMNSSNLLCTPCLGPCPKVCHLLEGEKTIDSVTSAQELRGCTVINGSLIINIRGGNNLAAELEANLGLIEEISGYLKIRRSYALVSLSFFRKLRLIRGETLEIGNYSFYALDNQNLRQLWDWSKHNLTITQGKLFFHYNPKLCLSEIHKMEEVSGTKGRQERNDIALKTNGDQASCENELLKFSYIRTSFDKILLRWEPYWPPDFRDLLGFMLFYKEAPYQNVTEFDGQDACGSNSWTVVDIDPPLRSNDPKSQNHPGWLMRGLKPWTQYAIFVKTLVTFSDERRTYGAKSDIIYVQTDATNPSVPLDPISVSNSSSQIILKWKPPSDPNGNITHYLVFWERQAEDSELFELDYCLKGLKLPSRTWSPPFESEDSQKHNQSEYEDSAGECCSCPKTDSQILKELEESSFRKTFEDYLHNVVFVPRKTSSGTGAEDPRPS
Sequence of Insulin receptor (Homo sapiens) (P06213 763-1382 limits assumed): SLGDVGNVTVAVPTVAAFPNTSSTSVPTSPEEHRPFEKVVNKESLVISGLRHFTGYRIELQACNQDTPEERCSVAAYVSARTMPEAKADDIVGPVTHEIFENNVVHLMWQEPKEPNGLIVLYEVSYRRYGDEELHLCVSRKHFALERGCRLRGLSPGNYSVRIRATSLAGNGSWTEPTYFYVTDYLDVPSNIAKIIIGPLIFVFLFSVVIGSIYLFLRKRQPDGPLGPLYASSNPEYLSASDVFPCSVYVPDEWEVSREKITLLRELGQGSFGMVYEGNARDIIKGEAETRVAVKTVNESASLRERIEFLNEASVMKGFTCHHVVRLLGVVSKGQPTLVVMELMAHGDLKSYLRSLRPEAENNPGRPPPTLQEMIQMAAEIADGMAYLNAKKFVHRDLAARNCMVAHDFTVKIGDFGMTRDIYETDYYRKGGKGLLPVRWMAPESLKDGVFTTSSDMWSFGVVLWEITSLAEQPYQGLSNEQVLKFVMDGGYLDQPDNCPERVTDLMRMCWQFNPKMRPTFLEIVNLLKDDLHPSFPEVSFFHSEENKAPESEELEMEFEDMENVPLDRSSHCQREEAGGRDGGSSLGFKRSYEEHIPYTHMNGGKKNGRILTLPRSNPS

| Structure (SMILES) | residual activity [1] | residual activity [2] | residual activity [3] | residual activity [4] | residual activity [5] | residual activity [6] | residual activity [7] | residual activity [8] | residual activity [9] | residual activity [10] |
| --- | --- | --- | --- | --- | --- | --- | --- | --- | --- | --- |
| N/C(=N\[N+](=O)[O-])N/N=C\c1ccc(-c2cccc([N+](=O)[O-])c2)o1 | 99% | – | – | – | – | – | – | – | – | – |
| CCn1cnc2c(Nc3cccc(Cl)c3)nc(N[C@@H]3CCCC[C@@H]3N)nc21 | 93% | 99% | 89% | 70% | 34% | 85% | 64% | – | – | – |
| O=C1Nc2ccc3ncsc3c2/C1=C/c1c[nH]cn1 | 25% | 8% | 1% | 80% | 36% | 28% | 7% | 68% | 85% | 31% |
| O=C1NC(=O)c2c1c1c3ccccc3n3c1c1c2c2ccccc2n1C1CCC3O1 | – | 93% | 73% | 100% | 88% | – | – | – | 94% | 79% |
| CC(C)(C)c1cc(C=C(C#N)C#N)cc(Br)c1O | 99% | 101% | 99% | 109% | 105% | 117% | 107% | 98% | 122% | 108% |
| CC(C)[C@H](CO)Nc1nc(Nc2cccc(Cl)c2)c2ncn(C(C)C)c2n1 | – | – | – | 34% | 4% | 81% | 23% | 116% | 81% | 33% |
| COc1ccc2c(c[n+](C)c3c4cc5c(cc4ccc23)OCO5)c1OC | 84% | 97% | 83% | 99% | 84% | 96% | 83% | – | – | 130% |
| c1cc(-c2cnn3cc(-c4ccc(OCCN5CCCCC5)cc4)cnc23)ccn1 | 85% | – | 86% | – | – | 23% | 2% | – | 138% | – |
| COc1cc2ncnc(Nc3ccc(OCc4ccccc4)cc3)c2cc1OC | 103% | 105% | 99% | 102% | 104% | 81% | 102% | 117% | 115% | 98% |
| CCc1nc(-c2ccc(OC)cc2)[nH]c1-c1ccncc1 | 112% | 100% | 104% | – | – | – | – | 119% | – | – |
| C[S+]([O-])c1ccc(-c2nc(-c3ccc(F)cc3)c(-c3ccncc3)[nH]2)cc1 (stereo unspecified) | 101% | 113% | 96% | 103% | 98% | 108% | 97% | 104% | 94% | 129% |
| O=c1[nH]c2ccccc2n1C1CCN(Cc2ccc(-c3nc4cc5[nH]cnc5cc4nc3-c3ccccc3)cc2)CC1 | 102% | 118% | 109% | 103% | 98% | 103% | 88% | 101% | 119% | 75% |
| COc1cc(OC)c(/C=C2\C(=O)Nc3ccccc32)c(OC)c1 | – | – | – | 98% | 91% | 100% | 103% | – | 82% | 86% |
| COC(=O)[C@@]1(O)C[C@H]2O[C@]1(C)n1c3ccccc3c3c4c(c5c6ccccc6n2c5c31)C(=O)NC4 | 3% | 2% | 3% | 7% | 0% | 1% | 0% | 17% | 42% | 20% |
| O=C1c2ccccc2-c2nc3nnnn3nc21 | 81% | – | – | 104% | 109% | 109% | 103% | 111% | 121% | 102% |
| COc1ccc2c(c1)/C(=C/c1cnc[nH]1)C(=O)N2 | 59% | 74% | 23% | – | – | – | 37% | – | – | – |
| O=[N+]([O-])/C=C/c1ccc2c(c1)OCO2 | 95% | 91% | 94% | 96% | 102% | 95% | 83% | 98% | 117% | 85% |
